# Measured values taken from the supplement of paper PMC12282887.
# ± gives the standard deviation of the averaged measurements.
# Legend:
# Assay in all cases: promoter activity interaction Z-score (Lux/OD deviation from empty-vector control); higher = stronger promoter induction by the compound
# [1] = tested on: E. coli BW25113 acrABp lux reporter
# Outline: (§1)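 E. coli BW25113, as wild type or one of three single-gene deletion strains, carried low-copy luxCDABE promoter reporters and grew in 40 µl LB Lennox in 384-well plates at 37°C, with OD600 and luminescence read every 30 min for 12 h. Each compound was run at four 1:2 dilutions in biological duplicates, integration spanned 0–8 h for wild type and 1–9 h for deletion strains, and wells under 10% of the median growth value were dropped. The score is the Z-transformed residual of growth-normalised luminescence fitted against a control.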
# [2] = tested on: E. coli BW25113 micFp lux reporter
# Outline: as §1
# [3] = tested on: E. coli BW25113 ompFp lux reporter
# Outline: as §1
# [4] = tested on: E. coli BW25113 robp lux reporter
# Outline: as §1
# [5] = tested on: E. coli BW25113 soxSp lux reporter
# Outline: as §1
# [6] = tested on: E. coli BW25113 tolCp lux reporter
# Outline: as §1
# [7] = 13.3 µg/ml, genetic background: wild type
# [8] = 13.3 µg/ml, genetic background: ΔmarA
# [9] = 13.3 µg/ml, genetic background: Δrob
# [10] = 13.3 µg/ml, genetic background: ΔsoxS
# [11] = 26.6 µg/ml, genetic background: wild type
# [12] = 26.6 µg/ml, genetic background: ΔmarA
# [13] = 26.6 µg/ml, genetic background: Δrob
# [14] = 26.6 µg/ml, genetic background: ΔsoxS
# [15] = 53.2 µg/ml, genetic background: wild type
# [16] = 53.2 µg/ml, genetic background: ΔmarA
# [17] = 53.2 µg/ml, genetic background: Δrob
# [18] = 53.2 µg/ml, genetic background: ΔsoxS
# [19] = 106.3 µg/ml, genetic background: wild type
# [20] = 106.3 µg/ml, genetic background: ΔmarA
# [21] = 106.3 µg/ml, genetic background: Δrob
# [22] = 106.3 µg/ml, genetic background: ΔsoxS
structure (smiles),measurement,setting,value
NCCc1c[nH]c2ccc(O)cc12 [Serotonine],promoter activity interaction Z-score,[1]; [7],-0.00265 ± 0.11
same,promoter activity interaction Z-score,[1]; [8],-0.788 ± 0.29
same,promoter activity interaction Z-score,[1]; [9],-0.254 ± 0.091
same,promoter activity interaction Z-score,[1]; [10],-0.249 ± 0.17
same,promoter activity interaction Z-score,[1]; [11],0.0217 ± 0.063
same,promoter activity interaction Z-score,[1]; [12],-0.85 ± 0.58
same,promoter activity interaction Z-score,[1]; [13],-0.276 ± 0.24
same,promoter activity interaction Z-score,[1]; [14],-0.0282 ± 0.36
same,promoter activity interaction Z-score,[1]; [15],-0.325 ± 0.06
same,promoter activity interaction Z-score,[1]; [16],-0.49 ± 0.22
same,promoter activity interaction Z-score,[1]; [17],-0.415 ± 0.17
same,promoter activity interaction Z-score,[1]; [18],-0.545 ± 0.3
same,promoter activity interaction Z-score,[1]; [19],0.00625 ± 0.31
same,promoter activity interaction Z-score,[1]; [20],-0.338 ± 0.23
same,promoter activity interaction Z-score,[1]; [21],-0.109 ± 0.092
same,promoter activity interaction Z-score,[1]; [22],-0.397 ± 0.11
same,promoter activity interaction Z-score,[2]; [7],-0.241 ± 0.065
same,promoter activity interaction Z-score,[2]; [8],-0.0379 ± 0.032
same,promoter activity interaction Z-score,[2]; [9],-0.00374 ± 0.19
same,promoter activity interaction Z-score,[2]; [10],-0.156 ± 0.27
same,promoter activity interaction Z-score,[2]; [11],0.00853 ± 0.19
same,promoter activity interaction Z-score,[2]; [12],0.0453 ± 0.21
same,promoter activity interaction Z-score,[2]; [13],0.0253 ± 0.12
same,promoter activity interaction Z-score,[2]; [14],-0.0552 ± 0.27
same,promoter activity interaction Z-score,[2]; [15],-0.712 ± 0.14
same,promoter activity interaction Z-score,[2]; [16],0.105 ± 0.08
same,promoter activity interaction Z-score,[2]; [17],-0.0954 ± 0.018
same,promoter activity interaction Z-score,[2]; [18],-0.396 ± 0.062
same,promoter activity interaction Z-score,[2]; [19],-0.289 ± 0.23
same,promoter activity interaction Z-score,[2]; [20],0.0717 ± 0.036
same,promoter activity interaction Z-score,[2]; [21],-0.13 ± 0.074
same,promoter activity interaction Z-score,[2]; [22],-0.339 ± 0.011
same,promoter activity interaction Z-score,[3]; [7],-0.556 ± 0.15
same,promoter activity interaction Z-score,[3]; [8],-0.881 ± 0.092
same,promoter activity interaction Z-score,[3]; [9],-0.716 ± 0.021
same,promoter activity interaction Z-score,[3]; [10],-0.309 ± 0.16
same,promoter activity interaction Z-score,[3]; [11],-0.212 ± 0.059
same,promoter activity interaction Z-score,[3]; [12],-0.69 ± 0.35
same,promoter activity interaction Z-score,[3]; [13],-1.16 ± 0.13
same,promoter activity interaction Z-score,[3]; [14],-0.158 ± 0.048
same,promoter activity interaction Z-score,[3]; [15],-0.996 ± 0.15
same,promoter activity interaction Z-score,[3]; [16],-0.794 ± 0.068
same,promoter activity interaction Z-score,[3]; [17],-0.999 ± 0.19
same,promoter activity interaction Z-score,[3]; [18],-0.802 ± 0.085
same,promoter activity interaction Z-score,[3]; [19],-0.733 ± 0.22
same,promoter activity interaction Z-score,[3]; [20],-0.818 ± 0.24
same,promoter activity interaction Z-score,[3]; [21],-0.632 ± 0.014
same,promoter activity interaction Z-score,[3]; [22],-0.689 ± 0.16
same,promoter activity interaction Z-score,[4]; [7],-0.357 ± 0.24
same,promoter activity interaction Z-score,[4]; [8],-0.786 ± 0.2
same,promoter activity interaction Z-score,[4]; [9],-0.355 ± 0.17
same,promoter activity interaction Z-score,[4]; [10],0.188 ± 0.045
same,promoter activity interaction Z-score,[4]; [11],0.207 ± 0.12
same,promoter activity interaction Z-score,[4]; [12],-0.465 ± 0.14
same,promoter activity interaction Z-score,[4]; [13],-0.388 ± 0.26
same,promoter activity interaction Z-score,[4]; [14],0.275 ± 0.77
same,promoter activity interaction Z-score,[4]; [15],-0.669 ± 0.27
same,promoter activity interaction Z-score,[4]; [16],-0.144 ± 0.64
same,promoter activity interaction Z-score,[4]; [17],-0.179 ± 0.34
same,promoter activity interaction Z-score,[4]; [18],-0.554 ± 0.4
same,promoter activity interaction Z-score,[4]; [19],0.176 ± 0.072
same,promoter activity interaction Z-score,[4]; [20],0.574 ± 0.46
same,promoter activity interaction Z-score,[4]; [21],0.0481 ± 0.46
same,promoter activity interaction Z-score,[4]; [22],-0.714 ± 0.32
same,promoter activity interaction Z-score,[5]; [7],-0.18 ± 0.0085
same,promoter activity interaction Z-score,[5]; [8],-0.19 ± 0.0051
same,promoter activity interaction Z-score,[5]; [9],-0.045 ± 0.2
same,promoter activity interaction Z-score,[5]; [10],-0.24 ± 0.11
same,promoter activity interaction Z-score,[5]; [11],-0.101 ± 0.061
same,promoter activity interaction Z-score,[5]; [12],-0.181 ± 0.093
same,promoter activity interaction Z-score,[5]; [13],-0.254 ± 0.35
same,promoter activity interaction Z-score,[5]; [14],-0.331 ± 0.17
same,promoter activity interaction Z-score,[5]; [15],-0.456 ± 0.097
same,promoter activity interaction Z-score,[5]; [16],-0.276 ± 0.14
same,promoter activity interaction Z-score,[5]; [17],-0.264 ± 0.11
same,promoter activity interaction Z-score,[5]; [18],-0.531 ± 0.027
same,promoter activity interaction Z-score,[5]; [19],-0.199 ± 0.16
same,promoter activity interaction Z-score,[5]; [20],-0.243 ± 0.18
same,promoter activity interaction Z-score,[5]; [21],-0.285 ± 0.11
same,promoter activity interaction Z-score,[5]; [22],-0.676 ± 0.071
same,promoter activity interaction Z-score,[6]; [7],-0.64 ± 0.46
same,promoter activity interaction Z-score,[6]; [8],-0.135 ± 0.24
same,promoter activity interaction Z-score,[6]; [9],0.259 ± 1.6
same,promoter activity interaction Z-score,[6]; [10],-0.321 ± 0.043
same,promoter activity interaction Z-score,[6]; [11],0.564 ± 0.026
same,promoter activity interaction Z-score,[6]; [12],-0.00904 ± 0.37
same,promoter activity interaction Z-score,[6]; [13],-0.3 ± 0.55
same,promoter activity interaction Z-score,[6]; [14],0.737 ± 0.3
same,promoter activity interaction Z-score,[6]; [15],-0.749 ± 0.61
same,promoter activity interaction Z-score,[6]; [16],-0.0593 ± 0.84
same,promoter activity interaction Z-score,[6]; [17],-0.236 ± 1.2
same,promoter activity interaction Z-score,[6]; [18],-0.229 ± 1.1
same,promoter activity interaction Z-score,[6]; [19],-0.235 ± 0.56
same,promoter activity interaction Z-score,[6]; [20],0.575 ± 0.063
same,promoter activity interaction Z-score,[6]; [21],-0.637 ± 0.9
same,promoter activity interaction Z-score,[6]; [22],-0.781 ± 0.14
